Reference: the antibiotic and cytotoxicity screens of Wong et al. (2023)
About 3,300 (8.5%) of roughly 39,000 compounds were called active. Only a selection was taken, and actives are over-represented in it overall.

What follows are compounds tested on HepG2 (assay: cytotoxicity call (relative viability < 0.9)). Settings: 10 µM.

Structure (SMILES)	cytotoxicity call
COCCOC(=O)N1C(=O)[C@@]2(c3cc(C#CCNC(N)=O)ccc31)[C@H](C(=O)N1CCc3cc(OC)c(OC)cc3C1)[C@H]1C(=O)O[C@H](c3ccccc3)[C@H](c3ccccc3)N1[C@@H]2c1ccccc1OCCO	inactive
Clc1ccc(COC(Cn2ccnc2)c2ccc(Cl)cc2Cl)c(Cl)c1.O=[N+]([O-])O (configuration not stated)	inactive
C[C@H]1CN([C@@H](C)CO)C(=O)c2cc(C#Cc3ccc(F)cc3)cnc2O[C@H]1CN(C)CC1CCOCC1	inactive
C[C@H](CO)N1C[C@H](C)[C@@H](CN(C)Cc2ccc3c(c2)OCO3)OCc2ccccc2-c2c(n(C)c3ccccc23)C1=O	inactive
[N-]=[N+]=Nc1ccccc1[C@@H]1OC(c2ccc(OCCCO)cc2)=N[C@]1(CCS(=O)(=O)c1ccccc1)C(=O)NC[C@@H](O)CO	inactive
COc1ccc(NC(=O)N(C)C[C@@H]2Oc3ccc(NS(C)(=O)=O)cc3CC(=O)N([C@H](C)CO)C[C@@H]2C)cc1	inactive
CN(C)C(=O)C[C@@H]1CC[C@@H](NC(=O)C2CCOCC2)[C@@H](CO)O1	inactive
C[C@@H]1CN([C@@H](C)CO)C(=O)c2cc(NS(C)(=O)=O)ccc2O[C@H]1CN(C)C(=O)Nc1ccc2c(c1)OCO2	inactive
NCCn1cccn1	inactive
C[C@H](CO)N1C[C@H](C)[C@H](CN(C)S(C)(=O)=O)Oc2cc(-c3ccccc3F)ccc2S1(=O)=O	inactive
C=C(C)C1CCC2(CO)CCC3(C)C(CCC4C5(C)CCC(O)C(C)(C)C5CCC43C)C12 (configuration not stated)	active
C[C@H](CO)N1C[C@H](C)[C@@H](CN(C)S(=O)(=O)c2ccc(Cl)cc2)Oc2ccc(NC(=O)CCN3CCOCC3)cc2CC1=O	inactive
C[C@@H]1CN([C@@H](C)CO)S(=O)(=O)c2ccc(C#Cc3cccnc3)cc2O[C@@H]1CN(C)C(=O)Nc1ccc2c(c1)OCO2	inactive
C[C@@H]1CCCCO[C@H](CN(C)S(=O)(=O)c2ccc(Cl)cc2)[C@@H](C)CN([C@@H](C)CO)C(=O)c2cc(NC(=O)Cc3ccccc3)ccc2O1	inactive
O=C1c2ccccc2[C@](Cc2ccccc2I)(C(=O)NCc2ccccc2)[C@H](c2ccc(CO)cc2)N1C1CCCCC1	inactive
COc1ccc(O)c(N)c1	active
C[C@@H]1CCCCO[C@H](CN(C)Cc2ccc(C(F)(F)F)cc2)[C@H](C)CN([C@@H](C)CO)C(=O)c2cc(NC(=O)c3ccccc3)ccc2O1	active
C[C@@H]1CN([C@H](C)CO)C(=O)c2cc(NC(=O)C3CCCCC3)ccc2O[C@@H](C)CCCCO[C@H]1CN(C)S(=O)(=O)c1ccc(Cl)cc1	inactive
COc1ccc(S(=O)(=O)N(C)C[C@@H]2Oc3cc(-c4ccccc4OC)ccc3S(=O)(=O)N([C@H](C)CO)C[C@H]2C)cc1	inactive
c1ccc(CNc2nn[nH]n2)cc1	inactive

Structure (SMILES)	cytotoxicity call
O=C(Cc1ccccn1)NCC[C@@H]1CC[C@H](NC(=O)CN2CCOCC2)[C@@H](CO)O1	inactive
C[C@H](CO)N1C[C@H](C)[C@H](CN(C)C(=O)Nc2cccc(Cl)c2Cl)OCc2ccccc2-c2c(n(C)c3ccccc23)C1=O	inactive
CC(C)(C)S(=O)N1Cc2cc(C(=O)N3CCN(Cc4ccccc4)CC3)nc(-c3cccc(C#CCC4CCCC4)c3)c2[C@H]1CCO (some centres not stated)	active
C[C@H](CO)N1C[C@H](C)[C@H](CN(C)S(=O)(=O)c2ccccc2)Oc2cc(C#Cc3ccncc3)ccc2S1(=O)=O	active
COc1ccc(S(=O)(=O)Nc2ccc3c(c2)C(=O)N([C@H](C)CO)C[C@H](C)[C@@H](CN(C)Cc2ccc(C(F)(F)F)cc2)OCCCC[C@H](C)O3)cc1	inactive
Cc1ccc(S(=O)(=O)Nc2ccc3c(c2)C(=O)N([C@H](C)CO)C[C@H](C)[C@@H](CN(C)C(=O)Cc2ccccc2)OCCCC[C@H](C)O3)cc1	inactive
C[C@@H]1CN([C@@H](C)CO)S(=O)(=O)c2ccc(C#Cc3ccc(F)cc3)cc2O[C@H]1CN(C)S(=O)(=O)c1ccc(F)cc1	inactive
C[C@H](CO)N1C[C@H](C)[C@@H](CN(C)C(=O)Nc2ccc(C(F)(F)F)cc2)OCCCC[C@H](C)Oc2ccc(NC(=O)CCC(F)(F)F)cc2C1=O	active
C[C@@H]1CN([C@@H](C)CO)C(=O)Cc2cc(NC(=O)Nc3ccc(F)cc3)ccc2O[C@@H]1CN(C)C(=O)Nc1ccc(C(F)(F)F)cc1	inactive
O[C@H]1[C@H](O)[C@@H](O)[C@H]2O[C@@H]2[C@@H]1O	inactive
COCC(=O)N1C[C@H](C)[C@H](OC)CN(C)C(=O)c2ccc(NC(=O)Nc3ccccc3)cc2OC[C@@H]1C	inactive
C[C@@H]1CCCCO[C@@H](CN(C)S(=O)(=O)c2ccccc2)[C@@H](C)CN([C@@H](C)CO)C(=O)c2cc(NC(=O)Nc3ccc(C(F)(F)F)cc3)ccc2O1	inactive
C[C@@H]1CN([C@@H](C)CO)C(=O)Cc2cc(NC(=O)Nc3cccc4ccccc34)ccc2O[C@H]1CN(C)Cc1ccncc1	inactive
Cc1noc(C)c1S(=O)(=O)Nc1ccc2c(c1)C(=O)N([C@@H](C)CO)C[C@@H](C)[C@H](CN(C)C(=O)Nc1ccccc1)OCCCC[C@@H](C)O2	inactive
C[C@H]1CN([C@@H](C)CO)C(=O)c2cc(NC(=O)Nc3ccc(C(F)(F)F)cc3)ccc2O[C@H]1CN(C)Cc1ccc(C(F)(F)F)cc1	inactive
COc1ccc(S(=O)(=O)Nc2ccc3c(c2)CC(=O)N([C@@H](C)CO)C[C@H](C)[C@H](CN(C)Cc2ccc(-c4ccccc4)cc2)O3)cc1	active
COc1cccc(C#Cc2ccc3c(c2)O[C@H](CN(C)C(=O)c2ccccn2)[C@H](C)CN([C@H](C)CO)S3(=O)=O)c1	active
Cc1noc(C)c1NC(=O)N[C@H]1CC[C@H](CC(=O)N2CCN(C)CC2)O[C@@H]1CO	inactive
C[C@H]1CN([C@@H](C)CO)S(=O)(=O)c2ccc(-c3cncnc3)cc2O[C@H]1CN(C)C(=O)Cc1ccccc1	inactive
